Several values for one entry are separate records, joined by “and”; a condition that tells them apart may be missing. Equal values may be shown once. Hit rate of the full screen: of about 290,000 compounds, about 570 (0.2%) were called active. Roughly 1% stayed inconclusive and do not appear here. What follows is part of a selection rich in actives, with near analogues and random picks from the rest. A number with no mark means an inactive call. Rule as the data show it: active = inhibition mostly above about 51% (no sharp cut-off); inconclusive = no clear call, values can overlap the other calls; inactive = mostly below about 53%.
Target: Voltage-dependent N-type calcium channel subunit alpha-1B (Homo sapiens) (UniProt Q00975)
Sequence (Q00975 whole entry, looked up): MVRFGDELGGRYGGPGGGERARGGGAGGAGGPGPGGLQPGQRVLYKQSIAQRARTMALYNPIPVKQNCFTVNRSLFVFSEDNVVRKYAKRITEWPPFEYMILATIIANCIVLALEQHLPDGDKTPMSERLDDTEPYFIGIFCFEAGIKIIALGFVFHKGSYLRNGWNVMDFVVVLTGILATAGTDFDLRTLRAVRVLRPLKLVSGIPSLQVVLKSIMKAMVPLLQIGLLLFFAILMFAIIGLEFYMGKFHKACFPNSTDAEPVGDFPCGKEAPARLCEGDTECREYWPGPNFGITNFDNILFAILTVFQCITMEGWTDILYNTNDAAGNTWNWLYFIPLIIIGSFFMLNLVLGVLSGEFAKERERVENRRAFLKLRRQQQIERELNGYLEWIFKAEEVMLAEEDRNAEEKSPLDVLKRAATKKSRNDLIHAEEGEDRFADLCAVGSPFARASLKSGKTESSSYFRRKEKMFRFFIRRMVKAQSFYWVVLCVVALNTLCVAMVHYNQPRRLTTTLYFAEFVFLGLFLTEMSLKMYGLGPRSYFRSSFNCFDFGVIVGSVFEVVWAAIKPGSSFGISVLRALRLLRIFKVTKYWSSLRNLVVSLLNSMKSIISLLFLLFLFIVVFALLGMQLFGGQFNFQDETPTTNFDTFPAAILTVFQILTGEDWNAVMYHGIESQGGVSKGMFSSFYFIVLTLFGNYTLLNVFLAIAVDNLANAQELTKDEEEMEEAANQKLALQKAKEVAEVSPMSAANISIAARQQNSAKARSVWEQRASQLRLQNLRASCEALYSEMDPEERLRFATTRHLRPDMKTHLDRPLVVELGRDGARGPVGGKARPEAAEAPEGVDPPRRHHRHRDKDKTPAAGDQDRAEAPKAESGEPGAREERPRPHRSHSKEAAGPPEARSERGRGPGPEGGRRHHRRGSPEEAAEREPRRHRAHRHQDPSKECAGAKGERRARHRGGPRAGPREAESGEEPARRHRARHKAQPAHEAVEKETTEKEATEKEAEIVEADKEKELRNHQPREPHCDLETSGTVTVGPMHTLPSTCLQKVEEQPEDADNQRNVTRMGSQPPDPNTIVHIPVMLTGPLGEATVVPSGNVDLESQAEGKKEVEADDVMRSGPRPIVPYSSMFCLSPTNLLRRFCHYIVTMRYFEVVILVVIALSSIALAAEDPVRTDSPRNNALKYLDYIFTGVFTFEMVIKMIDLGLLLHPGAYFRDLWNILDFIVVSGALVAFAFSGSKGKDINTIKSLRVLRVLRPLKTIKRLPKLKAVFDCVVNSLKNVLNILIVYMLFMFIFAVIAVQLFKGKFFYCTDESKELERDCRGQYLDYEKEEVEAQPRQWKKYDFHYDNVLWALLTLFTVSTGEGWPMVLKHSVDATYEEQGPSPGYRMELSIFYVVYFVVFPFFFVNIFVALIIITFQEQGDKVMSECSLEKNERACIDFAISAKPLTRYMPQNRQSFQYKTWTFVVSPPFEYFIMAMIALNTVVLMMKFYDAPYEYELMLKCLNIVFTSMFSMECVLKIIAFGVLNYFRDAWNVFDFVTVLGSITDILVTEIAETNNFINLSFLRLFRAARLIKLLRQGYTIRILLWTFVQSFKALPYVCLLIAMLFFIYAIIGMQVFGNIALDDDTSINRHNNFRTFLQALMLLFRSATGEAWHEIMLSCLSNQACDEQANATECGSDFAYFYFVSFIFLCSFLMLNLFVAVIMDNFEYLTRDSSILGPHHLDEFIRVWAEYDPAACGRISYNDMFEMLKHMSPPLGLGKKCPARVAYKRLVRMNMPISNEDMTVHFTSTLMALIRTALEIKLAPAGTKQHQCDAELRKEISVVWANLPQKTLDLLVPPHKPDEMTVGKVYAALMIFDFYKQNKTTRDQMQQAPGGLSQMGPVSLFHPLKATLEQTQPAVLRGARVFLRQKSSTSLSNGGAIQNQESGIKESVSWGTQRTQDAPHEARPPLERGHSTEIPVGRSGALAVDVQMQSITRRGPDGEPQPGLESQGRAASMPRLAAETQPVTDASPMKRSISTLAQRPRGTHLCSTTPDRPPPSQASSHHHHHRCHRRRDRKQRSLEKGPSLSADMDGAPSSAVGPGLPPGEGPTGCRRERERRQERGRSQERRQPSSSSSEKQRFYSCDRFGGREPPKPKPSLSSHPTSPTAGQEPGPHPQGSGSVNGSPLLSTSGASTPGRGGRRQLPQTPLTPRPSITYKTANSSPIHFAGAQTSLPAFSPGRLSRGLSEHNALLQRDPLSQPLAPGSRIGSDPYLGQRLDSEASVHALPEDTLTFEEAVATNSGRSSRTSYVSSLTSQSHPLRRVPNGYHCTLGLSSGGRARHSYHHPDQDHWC
Test: inhibitors of Mint1-CaV2.2 protein interaction, biochemical, HTRF (AID 2073)
Details: at 20 µM, stronger effect = higher value

Row | SMILES | inhibition
1 | O=S(=O)(c1ccc(-c2csc(Nc3ccc(Br)cc3)n2)cc1)N1CCCC1 | -7.1%
2 | COc1ccc(N2CCN(CCNC(=O)Nc3cccc(C)c3C)CC2)cc1 | 0.6%
3 | CCOc1ccc(C(CCc2ccccc2)NC(=O)c2ccccc2F)cc1OCC (stereo not given) | 5.7%
4 | CN1CCN(C(CC(=O)Nc2cccc(O)c2)C(=O)O)CC1 (stereo not given) | 0.5%
5 | Fc1cccc(Cl)c1CNn1cn[nH]c1=S | -3%
6 | Cc1ccccc1NC1=C(Cl)C(=O)OC1NC(=O)c1ccccc1 (stereo not given) | -0.5%
7 | O=C1NC(=O)/C(=C\c2ccc(N3CCOCC3)o2)N1 | 71.7% (active)
8 | O=Cc1cnc(N2CCOCC2)nc1 | 6.2%
9 | Cc1ccccc1OCC(=O)N/N=C/c1ccc([N+](=O)[O-])o1 | 6.4%
10 | CC1(C)Cc2c(c(N3CCCC3)nc3sc4c(N5CCN(CCO)CC5)ncnc4c23)CO1 | -8.9%
11 | CC(C)CNc1nc(Oc2ccc(=O)[nH]n2)nc(N2CCOCC2)n1 | -12.9%
12 | Cc1nnc(N/N=C\c2ccc(-c3ccccc3[N+](=O)[O-])o2)n1N | 45%
13 | Cc1ccc(N=C2NC(=O)S/C2=C\c2ccco2)cc1 | 29.6%
14 | Cc1ccc(C)c(N2CCN(C(=O)CCn3c(=S)[nH]c4cc5c(cc4c3=O)OCO5)CC2)c1 | 4.3%
15 | CNC(=O)COC(=O)c1cc(-c2ccco2)nc2ccccc12 | 66.4% (active)
16 | CCC(C)(C)n1nnnc1C(c1cc2ccc(OC)cc2[nH]c1=O)N1CCc2ccccc21 (stereo not given) | 19.3%
17 | Cc1ccc(/C(C#N)=C\c2ccc(N3CCOCC3)o2)cc1 | 43.4%
18 | O=C(/C=C/c1ccco1)c1ccc(NC(=O)C23CC4CC(CC(C4)C2)C3)cc1 | 67.9% (active)
19 | COc1ccccc1S(=O)(=O)Cc1ccc(C(=O)N2CCCC2)o1 | 0.3%
20 | COc1ccc(/C=C2\SC(=N)N(c3nccs3)C2=O)cc1OC | 20.5%
21 | O=S(=O)(Nc1cc(Sc2cccc3cccnc23)c(O)c2ccccc12)c1ccccc1 | 69.2% (active)
22 | CC(C)n1nc(C(=O)N2CCN(S(=O)(=O)c3cccs3)CC2)c2ccccc2c1=O | -6.3%
23 | O=C(O)CCCCC1SCC2NC(=O)NC21 (stereo not given) | 8.5% and -9.5%
24 | CC(=O)Nc1ccc(OCCOc2ccc(/C=C3\C(=N)N4N=C(C)SC4=NC3=O)cc2)cc1 | 24.7%
25 | CN(C)CCNc1nc2c(c(=O)[nH]c(=O)n2C)n1CC(O)COc1ccc(Cl)cc1 (stereo not given) | -3%
26 | CSc1nc(-c2ccco2)cc(-c2ccccc2)c1C#N | 15.4%
27 | COc1ccc(C2Nc3cccc4cccc(c34)N2)cc1Br | 25.7%
28 | O=C(O)CCNS(=O)(=O)c1ccc(Oc2ccccc2)cc1 | -1.3%
29 | O=C1N/C(=C/c2ccc(N3CCOCC3)o2)C(=O)N1c1cccc(Cl)c1 | 58.7% (active)
30 | Cc1ccc(Nc2nc(=O)c3cccnc3s2)cc1 | 2.2%

Reference: PubChem BioAssay AID2073 (Sanford-Burnham Center for Chemical Genomics, 2009)
